# Rows were chosen to be rich in hits. Some 1.5% of all compounds tested hit in one or more screens of this group.
# Epigenetic derep: Quantitative High-Throughput Screen for Regulators of Epigenetic Control; murine LDR cells, GFP reporter derepression, 30 h; Potency, µM (doses to about 53.9 µM), inactives show at the top dose GFP activation, usual class: activators; 280,000 compounds, 0.2% hits; further: % of control where 0% means no effect; nearly all actives have a fitted effect of over 60% in size
#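 Murine LDR cells bearing a silenced CMV-driven GFP reporter were exposed to compound for 30 h at 37 C. After PBS washes, GFP-positive cells (20-120 um objects) counted by laser-scanning microplate cytometry.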
# HTT ATP protect: qHTS Multiplex Assay to Identify Dual Action Probes in a Cell Model of Huntington: Cytoprotection (ATP) | PC12 HTT-Q103 induced, cytoprotection, ATP luminescence, 40 h | Potency, µM (top dose mostly 56.4 µM), without a hit: cytoprotection (ATP increase), hits mostly activators | 230,000 compounds, 0.14% hits | AID 1471, 2008; further: % of control where 0% means no effect; nearly all actives have a fitted effect of over 45% in size
#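 Rat PC12, Q103 Htt exon1-GFP fusion, ecdysone promoter; tebufenozide inducer 100 nM final; compound titration; qHTS, 1500 cells/well; ATPlite luminescent read.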
# LMNA splice mod: qHTS Assay for Modulators of Lamin A Splicing | HeLa LMNA splicing GFP/RFP minigene ratio, 48 h | 200,000 compounds, 0.01% hits | Potency, µM (highest dose often 46.1 µM), without a hit: at the top dose ratio change, negative = inhibition, most hits filed as inhibitors; active means well fitted inhibition curve with a large enough effect in the signal ratio, with a control signal flat, not every such curve was filed as active; inconclusive means small, poorly fitted or top-dose-only effect, or effect the other way, or a change in a side signal; the % refers to the signal ratio; further: on the % scale 0 is the no-effect control and ±100 the full control effect
#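 Read-out is the ratio of GFP to DsRed2 object intensity, acquired by 488 nm laser-scanning cytometry on HeLa lamin A-EGFP minigene reporter cells. Compound incubation 48 hrs at 37 °C in Opti-MEM with 2% FBS; DMSO 0.5% final.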
# NPSR antagonist: qHTS Assay for Antagonists of the Neuropeptide S Receptor: cAMP Signal Transduction; Q6W5P4; CHO-NPSR cells, cAMP TR-FRET, antagonist mode; Potency, µM (doses to about 38.3 µM), inactives show at the highest dose activity change, negative = inhibition, usual class: inhibitors; 220,000 compounds, 1% hits; AID 1461, 2008; further: on the % scale 0 is the no-effect control and ±100 the full control effect; nearly all actives have a fitted effect of over 50% in size
# Target sequence (Q6W5P4 whole entry, looked up): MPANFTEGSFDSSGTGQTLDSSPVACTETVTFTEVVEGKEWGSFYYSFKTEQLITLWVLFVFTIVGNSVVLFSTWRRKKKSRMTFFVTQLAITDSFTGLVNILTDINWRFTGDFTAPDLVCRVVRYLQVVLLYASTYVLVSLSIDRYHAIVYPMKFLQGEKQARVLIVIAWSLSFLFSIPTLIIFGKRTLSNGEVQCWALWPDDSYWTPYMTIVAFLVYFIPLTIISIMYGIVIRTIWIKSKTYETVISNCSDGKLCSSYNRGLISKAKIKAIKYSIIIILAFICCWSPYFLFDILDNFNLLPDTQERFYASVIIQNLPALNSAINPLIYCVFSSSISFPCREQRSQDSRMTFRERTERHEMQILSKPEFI
# HTT aggregate: qHTS Multiplex Assay to Identify Dual Action Probes in a Cell Model of Huntington: Aggregate Formation (GFP). Potency, µM (top dose mostly 46.1 µM), for the others: at the top dose activity change, negative = inhibition, usual class: inhibitors. PC12 HttQ103-GFP aggregates, Acumen cytometry, 40 h. 220,000 compounds, 1.1% hits; further: on the % scale 0 is the no-effect control and ±100 the full control effect; nearly all actives have a fitted effect of over 60% in size
#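 Compounds (qHTS titration) were added to PC12 cells expressing an ecdysone-driven HTT exon 1 Q103–GFP fusion after induction with 100 nM tebufenozide. Aggregate formation was measured as GFP objects in cell lysates.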
# An asterisk follows results filed as active; ? = inconclusive; nt = no result shown; ! = a repeat was not active; [ ] = another dose, or the depositor's remark. Unless noted, the call rests on the fitted dose curve; in most records, active means well fitted curve in the direction sought with a large enough effect; inconclusive means small, poorly fitted or top-dose-only effect, or another doubt; inactive means no such curve, though single readings can be large; an effect the other way counts as inactive or inconclusive. Potency means the concentration at half of the fitted maximal effect.
SMILES,Epigenetic derep,HTT ATP protect,LMNA splice mod,NPSR antagonist,HTT aggregate
COC(=O)C1=C(C)N(Cc2ccccc2)C2=C(C(=O)c3ccccc3)C(c3ccccc3)[C@@](O)(C(=O)OC)C(=O)N2C1c1ccccc1 (some centres not stated),1%[10.1 µM],3%[10 µM],nt,nt,nt
N#CC(C#N)=C1C=CC=CN1/C(=C\c1ccco1)C(=O)c1ccccc1,8%,?,?,?,3.2µM*
Cn1c(=O)cc(SCC(=O)NCC2CCCO2)c2ccc(Cl)cc21 (configuration not stated),1%,-42%[10 µM],-4%,10µM*,3%
CCOC(=O)N1CCC(N2CCCC(CO)(Cc3cccc(OC)c3)C2)CC1 (configuration not stated),0%,nt,nt,11%,0.0006µM*
COC(=O)[C@@]1(Cc2ccc(F)cc2)[C@@H]2C(=CC(=O)[C@H]2CC(=O)C(=O)N(C)C)CN1C(=O)c1ccccc1,2%,4µM*,nt,nt,nt
CCCC(=O)NC(c1cccs1)c1cc(Cl)c2cccnc2c1O (configuration not stated),?,-35%[10 µM],?,?,-1%[9.22 µM]
O=C(Nc1ccc(SC(F)F)cc1)c1cccc2nc3ccccc3nc12,7.1µM*,-36%,2%,-18%[46.1 µM],?
CCOC(=O)c1c(-c2cccs2)csc1NC(C)=O,2%,3%[1.9 µM],1%,23%[46.1 µM],-14%
CCc1ccc(NC(=O)CSc2nc3ccccc3c(=O)n2CCCN2CCC(C)CC2)cc1,-1%,-78%,nt,?,22µM*
COc1cc(/C=N\Nc2ccc([N+](=O)[O-])cc2)ccc1OCC(=O)Nc1ccc(C)c(C)c1,6.3µM*,-28%,?,-7%[46.1 µM],-7%
Cc1ccc(S(=O)(=O)N[C@H](CO)C(=O)O)cc1,nt,1%[10 µM],nt,nt,nt
CCn1c(-c2ccc(N(C)C)cc2)nc2ccccc21,-1%,-97%,8%,?,10µM*
COc1ccc(COc2ccccc2C(N)=O)cc1F,-1%,nt,?,3%,16µM*
O=C(Cn1c(=O)n(-c2ccccc2)c(=O)c2ccc(C(=O)NCc3ccc4c(c3)OCO4)cc21)Nc1ccc(Br)cc1F,10%,nt,nt,nt,nt
CSc1nc(N)c2ncn([C@@H]3O[C@@H](COP(=O)(O)OP(=O)(O)OP(=O)(O)O)[C@@H](O)[C@H]3O)c2n1,nt,-2%[1.9 µM],nt,nt,nt
Cc1ccc(C(=O)Nc2cccc(-c3nc4cccnc4s3)c2C)cc1,0%,nt,5%[46 µM],nt,nt
O=C(O)c1cccc(N2C(=O)/C(=C/c3ccc(SCc4ccc(Cl)cc4)o3)SC2=S)c1,0%,20µM*,?,-30%,6%
Cc1nc([N+](=O)[O-])c(SCC(N)=O)n1Cc1ccccc1,-4%,22%[10 µM],-15%[46 µM],-9%,8%[9.22 µM]
CCc1nc(SCC(=O)Nc2nc3c(s2)CCCC3)c2ccccc2n1,-2%,25µM*,3%,10%[46.1 µM],nt
COc1cccc(CN(C(=O)Cc2c[nH]c3ccccc23)C(C(=O)NC2CCCCC2)c2ccc(C)o2)c1 (configuration not stated),-1%,2%[10 µM],?,-36%,13µM*
c1ccc(-c2cnn3c(-c4ccccc4)c(-c4ccccc4)nc3n2)cc1,2.8µM*,35%[10 µM],-9%,-45%,-8%
C[C@H](NC(=O)c1ccc(Cl)c(Cl)c1)c1ccc(-c2ccccc2)cc1,nt,-5%[10 µM],nt,nt,nt
CC1=Nc2ccccc2/C1=C\c1nc(-c2ccc(C(F)(F)F)cc2)oc1O,13µM*,-5%,?,-20%[46.1 µM],-2%
CC1Cc2ccccc2N1C(=O)CN(C)S(=O)(=O)c1cccc2cccnc12 (configuration not stated),-6%,-18%,-4%,-10%[46.1 µM],0.032µM*
Oc1ccc(N=Nc2cccc(C(F)(F)F)c2)cc1C=Nc1ccc(N2CCOCC2)cc1,0%,-12%[10 µM],-5%,7.9µM*,-2%
SMILES,Epigenetic derep,HTT ATP protect,LMNA splice mod,NPSR antagonist,HTT aggregate
Clc1ccc(-c2noc3ncnc(NCCc4ccccc4)c23)cc1,-1%,nt,-9%[46 µM],nt,nt
Cc1cccc(NC(=O)c2c(-c3ccccc3)noc2C)n1,0%,2.2µM*,-10%[9.22 µM],-1%,-9%
Cc1cc(-c2nc3cccnc3s2)ccc1NS(=O)(=O)c1ccc2c(c1)OCCO2,0%,9%[10 µM],?,-11%[46.1 µM],?
CC(=O)C1=C(C)NC(SCC(=O)c2ccccc2)=C(C#N)C1c1ccco1 (configuration not stated),-3%,-21%,?,?,2%
CC(=O)c1cc(-c2ccccc2)n(CCC(=O)Nc2cc(C)cc(C)c2)c1C,-1%,nt,?,nt,nt
Cc1nn(-c2ccc(S(=O)(=O)O)cc2)c(O)c1N=Nc1ccc(-c2ccc(N=Nc3ccc4c(S(=O)(=O)O)cc(S(=O)(=O)O)c(N)c4c3O)c(O)c2)cc1O.[Cu].[Cu],nt,-7%[10 µM],nt,nt,nt
CC(CN(C)C)CN1c2ccccc2CCc2ccccc21 (configuration not stated),0%,1µM*!,?,1%[46.1 µM],0%[9.22 µM]
N#C/C(=C/c1ccc(Cl)cc1)c1nc(-c2ccc(Br)cc2)cs1,0%,nt,nt,nt,nt
CCCCCn1c(CNC(=O)c2ccc(F)cc2)nc2ccccc21,1%,nt,nt,nt,nt
NC(=O)c1cc2ccncc2c2ccccc12,-3%,-2%[10 µM],nt,-17%,2.5µM*
CC1=CC(=O)C=C(C)C1=NOS(=O)(=O)c1ccccc1,6%,-111%,2%,7.9µM*,20%[9.22 µM]
CC(C)(C)c1ccc(OCC2CO2)cc1 (configuration not stated),nt,-18%,nt,nt,nt
CCNc1nc(NC(C)C)nc(N(C#N)CCOc2ccccc2)n1,-1%,-8%,-8%,?,22µM*
Cc1cc(C)n2nc(CNC(=O)c3ccc(Cl)cc3)nc2n1,3%,nt,nt,nt,nt
C[C@@H]1CC=C[C@H]2[C@H]1C(=O)N(Cc1ccccc1)[C@H]2c1ccc(F)c(Br)c1,2%,-24%[10 µM],nt,4µM*,-11%[9.22 µM]
CCOc1ccc(Br)cc1/C(C)=N\NC1=NCCN1,0%,-8%,?,19%[46.1 µM],13µM*
Cc1ccc(Nc2nnc(-c3ccc(C)c(S(=O)(=O)N4CCOCC4)c3)c3ccccc23)c(C)c1,-1%,nt,nt,nt,nt
CCOc1ccccc1NC(=O)N1c2ccccc2Sc2ccccc21,4%,nt,nt,nt,nt
CC(=O)O[C@H]1CC(C)(C)C(=C=C/C(C)=C/C=C/C(C)=C/C=C/C=C(C)/C=C/C=C(\C)C(=O)C[C@@]23O[C@]2(C)C[C@@H](O)CC3(C)C)[C@](C)(O)C1,?,-4%[10 µM],nt,-22%,-14%[9.22 µM]
CCCCCCN1C=CC(=C2C(=O)c3ccccc3C2=O)C=C1,1%,-80%[10 µM],nt,7%,24%[9.22 µM]
COc1ccc(S(=O)(=O)N(CC(=O)NCCc2ccccc2)c2ccc(Cl)cc2)cc1,4%,nt,nt,nt,nt
Cn1cc(S(=O)(=O)c2ccc(Cl)cc2)c(=O)c2cc(F)c(N3CCOCC3)cc21,0%,nt,-12%[46 µM],nt,nt
CCC(=O)N(CC)C1=C(O)c2ccccc2C(=O)C1=O,?,-44%,7%,0%[46.1 µM],-5%
COC(=O)c1ccccc1NC(=O)C1CCN(C(=O)N2CC(C)Oc3ccccc32)CC1 (configuration not stated),0%,nt,-4%[46 µM],nt,nt
CSc1cccc(NC(=S)N(CCCN2CCCC2)Cc2cccs2)c1,1%,-16%,nt,-23%,-2%
CC(C)(C)N1C(=O)[C@@H]2[C@H]3C(=CC[C@H]2C1=O)C(=O)[C@H]1O[C@H]1[C@H]3O,1%[10.1 µM],5.6µM*,nt,nt,nt
